Measurements published in the supplement of paper PMC8253809.
Several values for one entry are separate records, joined by “and”; a condition that tells them apart may be missing. Equal values may be shown once.

Key:
Assay in all cases: growth inhibition (% activity, log2 RLU normalised to DMSO / staurosporine); higher = more growth inhibition
Conditions in all cases: 33 µM
[1] = system: DIPGX29 (H3.3 K27M diffuse intrinsic pontine glioma line)
Method in brief: (§1)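 Approved drugs were tested in triplicate at a single final concentration of about 33 μM for 7 days at 37 °C, 5% CO2, on pHGG cell lines and H9-derived neural stem cells. Readout was CellTiter-Glo luminescence, log2-transformed and scaled per plate to % activity between solvent and positive control wells. The median over replicates gives the growth-inhibition value.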

[2] = system: DIPGX37 (H3.3 K27M diffuse intrinsic pontine glioma line)
Method in brief: as §1

[3] = system: DIPGX7 (H3.3 K27M diffuse intrinsic pontine glioma line)
Method in brief: as §1

[4] = system: DIPGX9 (diffuse intrinsic pontine glioma line)
Method in brief: as §1

[5] = system: HGGX39 (paediatric high-grade glioma line)
Method in brief: as §1

[6] = system: HGGX6 (H3.3 G34R paediatric high-grade glioma line)
Method in brief: as §1

[7] = system: HNSC
Method in brief: as §1

[8] = system: SUDIPGIV (diffuse intrinsic pontine glioma line)
Method in brief: as §1

[9] = system: SUDIPGVI (diffuse intrinsic pontine glioma line)
Method in brief: as §1

[10] = system: SUDIPGXIII (diffuse intrinsic pontine glioma line)
Method in brief: as §1

Compound | growth inhibition [1] | growth inhibition [2] | growth inhibition [3] | growth inhibition [4] | growth inhibition [5] | growth inhibition [6] | growth inhibition [7] | growth inhibition [8] | growth inhibition [9] | growth inhibition [10]
Cc1ccccc1N1C(=O)c2cc(S(N)(=O)=O)c(Cl)cc2NC1C (stereo not given) | -2.6% | 0.236% | -3.01% | -0.0701% | -1.7% | -0.825% | -3.02% | -1.65% | -1.57% | -0.324%
COc1cc2nc(N3CCN(C(=O)C4CCCO4)CC3)nc(N)c2cc1OC (stereo not given) | 1.51% | -0.298% | 0.774% | 0.282% | 2.19% | -0.97% | 28% | 2.95% | -1.11% | -3.7%
CCCCC1=NC2(CCCC2)C(=O)N1Cc1ccc(-c2ccccc2-c2nnn[nH]2)cc1 | 1.91% | 3.8% | 1.68% | 1.47% | 3.35% | 3.43% | 2.66% | -0.0514% | 3.23% | 0.582%
Fc1ccc(C(c2ccc(F)cc2)N2CCN(C/C=C/c3ccccc3)CC2)cc1 | 4.97% | 2.42% | 6.22% | 3.95% | 9.77% | 2.44% | 14.4% | 15.8% | 5.18% | 8.8%
Cc1cn(-c2cc(NC(=O)c3ccc(C)c(Nc4nccc(-c5cccnc5)n4)c3)cc(C(F)(F)F)c2)cn1 | 2.27% | 3.07% | 4.89% | 1.74% | 3.66% | 2.75% | 4.26% | 1.93% | 2.31% | -2.01%
CC[C@@H]1/C=C(\C)C[C@H](C)C[C@H](OC)[C@H]2O[C@@](O)(C(=O)C(=O)N3CCCC[C@H]3C(=O)O[C@H](/C(C)=C/[C@@H]3CC[C@H](Cl)[C@H](OC)C3)[C@H](C)[C@@H](O)CC1=O)[C@H](C)C[C@@H]2OC | 1.37% | 4.05% | 3.83% | 5.36% | 7.81% | 2.73% | 8.07% | 5.69% | 5.28% | 5.19%
Oc1ccc(OCc2ccccc2)cc1 | 2.78% | -1.94% | 5.44% | 2.61% | 1.21% | 1.02% | 10.9% | -2.99% | -1.42% | -1.26%
OCC(O)CN1CCN(c2ccccc2)CC1 (stereo not given) | -2.77% | -0.131% | -2.09% | -1.86% | -1.17% | -1.7% | -3.11% | -1.45% | -3.65% | -0.744%
CC(C)(O/N=C(\C(=O)N[C@@H]1C(=O)N2C(C(=O)[O-])=C(C[n+]3ccccc3)CS[C@H]12)c1csc(N)n1)C(=O)O | -0.082% | 3.29% | 2.31% | 0.416% | 1.23% | -0.0518% | 1.13% | -0.671% | 2.58% | 0.376%
Cc1ccc2c(Cl)cc(Cl)c(O)c2n1 | 8.88% | 2.78% | 3.99% | 8.04% | 4.68% | 3.09% | 46% | 5.39% | 5.64% | 3.89%
CC[C@H]1OC(=O)[C@H](C)[C@@H](O[C@H]2C[C@@](C)(OC)[C@@H](O)[C@H](C)O2)[C@H](C)[C@@H](O[C@@H]2O[C@H](C)C[C@H](N(C)C)[C@H]2O)[C@](C)(O)C[C@@H](C)CN(C)[C@H](C)[C@@H](O)[C@]1(C)O | 2.6% and 0.58% | 0.972% and 0.639% | 2.78% and -0.0129% | 0.764% and 1.25% | 1.94% and 0.554% | 0.417% and 2.15% | -0.827% and -1.61% | -0.232% and -0.687% | -6.26% and 1.06% | 1.93% and -0.434%
N=C(N=C(N)N)N1CCOCC1 | 0.894% | 3.09% | 0.853% | 1.87% | 2.32% | 0.804% | 0.723% | -0.801% | 2.92% | -0.103%
CS(=O)(=O)c1ccc([C@@H](O)[C@@H](CO)NC(=O)C(Cl)Cl)cc1 | 7.76% | 3.94% | 4.74% | 7.6% | 16.3% | 5.24% | 15.1% | 35% | 5.62% | 20%
CCOc1nc2cccc(C(=O)O)c2n1Cc1ccc(-c2ccccc2-c2nnn[nH]2)cc1 | 0.354% | -0.496% | 0.489% | -0.089% | 0.622% | 1.65% | 1.93% | -0.153% | 0.98% | -0.345%
CCOCC(O)COc1ccc(NC(=O)CC[S+](C)C)cc1 (stereo not given) | -1.2% | -0.984% | -0.388% | 0.757% | -1.5% | -2.39% | -2.31% | -1.12% | -0.872% | 0.764%
O=C1c2c(O)ccc(O)c2C(=O)c2c(NCCNCCO)ccc(NCCNCCO)c21 | 62.2% | 58.9% | 59.1% | 55.9% | 61.6% | 59% | 62.7% | 59.9% | 35.8% | 39.8%
Cc1cc(=O)n(-c2ccccc2)n1C | -0.731% | -0.447% | -1.9% | 0.213% | -0.272% | -0.826% | -1.87% | 0.134% | 0.115% | 0.666%
CC[N+](CC)(CC)CCOc1cccc(OCC[N+](CC)(CC)CC)c1OCC[N+](CC)(CC)CC | 2.95% | 4.13% | 2.35% | 3.16% | 2.47% | 0.26% | 1.9% | -0.653% | 3.43% | -2.39%
C=C1/C(=C\C=C2/CCC[C@]3(C)[C@@H]([C@H](C)/C=C/[C@H](C)C(C)C)CC[C@@H]23)C[C@@H](O)C[C@@H]1O | 0.433% | 1.95% | 5.3% | 2.6% | 3.71% | 2.65% | 3.33% | 0.335% | 1.4% | 1.03%
COc1cccc2c1C(=O)c1c(O)c3c(c(O)c1C2=O)C[C@@](O)(C(C)=O)C[C@@H]3O[C@H]1C[C@H](N)[C@H](O)[C@H](C)O1 | 55.5% | 56.5% | 54.9% | 43.6% | 53% | 56.3% | 62.2% | 57.2% | 46.8% | 66.3%

Compound | growth inhibition [1] | growth inhibition [2] | growth inhibition [3] | growth inhibition [4] | growth inhibition [5] | growth inhibition [6] | growth inhibition [7] | growth inhibition [8] | growth inhibition [9] | growth inhibition [10]
CNCC[C@@H](Oc1ccccc1C)c1ccccc1 | 1.02% | 2.33% | 2.36% | 0.537% | 2.58% | -1.18% | 8.5% | 3.36% | 4.57% | 1.41%
CCOc1nc2cccc(C(=O)O)c2n1Cc1ccc(-c2ccccc2-c2noc(=O)[nH]2)cc1 | -0.219% | 0.379% | 0.841% | 0.153% | 0.215% | -1.71% | 0.888% | -0.526% | 1.43% | -1.07%
COC(=O)C1=C(C)NC(C)=C(C(=O)OCC(C)C)C1c1ccccc1[N+](=O)[O-] (stereo not given) | 1.94% | 1.14% | 0.789% | 2.65% | 5% | 3.46% | 5.72% | 0.591% | 3.16% | 2.06%
CC(=O)[C@H]1CC[C@H]2[C@@H]3CCC4=CC(=O)CC[C@]4(C)[C@H]3CC[C@]12C | 1.09% | 3.02% | 4.3% | 2% | 4.64% | 5.84% | 2.02% | -1.26% | 1.04% | 1.18%
Nc1nc(=O)c2c([nH]1)NC[C@H](CNc1ccc(C(=O)N[C@@H](CCC(=O)O)C(=O)O)cc1)N2C=O | 1.44% | 1.17% | 2.14% | 0.677% | 1.92% | 0.872% | 35.4% | 2.82% | -2.53% | 0.25%
Nc1ccn(C2CSC(CO)O2)c(=O)n1 (stereo not given) | 0.0189% | 0.319% | -0.231% | 0.518% | 0.787% | -0.895% | 1.26% | -0.385% | 1.46% | 0.705%
COc1cc(C(=O)NS(=O)(=O)c2ccccc2C)ccc1Cc1cn(C)c2ccc(NC(=O)OC3CCCC3)cc12 | -0.736% | 1.77% | 0.79% | -1.19% | 1.49% | -2.28% | -0.546% | -0.0974% | 1.76% | 0.405%
CCOC(=O)[C@H](CCc1ccccc1)N[C@@H](C)C(=O)N1Cc2ccccc2C[C@H]1C(=O)O | 1.41% | 1.99% | 3.28% | 3.18% | 5.5% | 3.4% | 5.54% | 3.99% | 0.712% | 0.247%
Nc1nc(N)nc(-c2cc(Cl)ccc2Cl)n1 | -2.22% | -3.47% | -1.19% | -0.993% | -0.32% | 0.13% | -4.65% | -1.63% | -0.709% | -0.715%
Cc1cnc(C(=O)NCCc2ccc(S(=O)(=O)NC(=O)NC3CCCCC3)cc2)cn1 | 0.556% | 2.29% | 1.52% | 0.701% | 1.35% | 1.61% | 0.478% | 0.461% | 1.46% | 0.0328%
CCN(CC)C(=O)C1(c2ccccc2)CC1CN (stereo not given) | 0.721% | 0.301% | 0.852% | 0.846% | 0.86% | 2.42% | 1.54% | 1.15% | 2.57% | 0.599%
Nc1nc(Cl)nc2c1ncn2[C@@H]1O[C@H](CO)[C@@H](O)[C@@H]1F | 14.6% | 9.43% | 17.6% | 43.6% | 20% | 12.5% | 64.4% | 45% | 2.3% | 14.3%
O=C1CCc2ccc(OCCCCN3CCN(c4cccc(Cl)c4Cl)CC3)cc2N1 | 4.57% | 3.86% | 4.16% | 4.55% | 5.69% | 3.13% | 22% | 4.8% | 4.51% | 14.8%
Cn1nnc2c(C(N)=O)ncn2c1=O | -1.97% | 0.303% | -1.33% | -1.07% | -1.58% | -0.426% | 9.79% | -4.09% | 0.031% | -1.62%
c1cc(CN2CCCNCCNCCCNCC2)ccc1CN1CCCNCCNCCCNCC1 | 1.86% | 3.43% | 1.65% | 2.55% | 4.18% | 5.37% | 11.8% | 12.5% | 5.04% | 3.18%
O=C1NCC2(CCN(CCc3ccccc3)CC2)O1 | 0.324% | -0.568% | 0.908% | 1.98% | 1.24% | 0.472% | -0.511% | -1.95% | 0.357% | 0.871%
N[C@@H]1CONC1=O | 1.31% | -0.333% | 0.738% | 1.4% | 0.732% | 0.485% | -0.391% | -1.17% | 1.19% | 1.03%
COc1ccc(-c2nc3ccc(C4=NNC(=O)CC4C)cc3[nH]2)cc1 (stereo not given) | 0.372% | 2.28% | 1.98% | 1.28% | 3.99% | 2.72% | 3% | 5.46% | -4.45% | 0.884%
CCOC(=O)[C@H](CCc1ccccc1)N[C@@H](C)C(=O)N1Cc2cc(OC)c(OC)cc2C[C@H]1C(=O)O | -2.18% | -2.28% | -0.52% | -1.23% | -1.86% | -4.51% | 12.2% | -0.334% | -11% | 1.38%
